From PubChem
Tau fluor counter: counter-screen for tau fibril formation inhibitors. tau K18 P301L Alexa594 fluorescence, heparin fibrillization. Potency, µM (series often up to 57.7 µM), without a hit: at the highest dose activity change, negative = decrease. hit rate 0.93% among 280,000. AID 1463; further: nearly all actives have a fitted effect of over 55% in size
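Human K18 P301L tau (15 uM unlabeled plus 0.24 uM Alexa 594-labeled, final) in 100 mM sodium acetate pH 7 was mixed with compound and 20 uM heparin and incubated 6 hr at 37 C.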
KDM4E inh: blocks human JMJD2E demethylase activity. B2RXH2. JMJD2E catalytic domain, FDH-coupled NADH fluorescence (FDH is formaldehyde dehydrogenase). Potency, µM (highest dose often 57.1 µM), without a hit: at the top dose activity change, negative = inhibition, hits mostly inhibitors. hit rate 1.6% among 230,000. AID 2147; active means well fitted inhibition curve with a large enough effect, not every such curve was filed as active; inconclusive means small, poorly fitted or top-dose-only effect, or another doubt; inactive means no such curve, though single readings can be large or run the other way;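 further: 0% = wells with enzyme and -100% = buffer wells without enzyme; nearly all actives have a fitted effect of over 50% in size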
Target sequence (B2RXH2 1-337 limits assumed): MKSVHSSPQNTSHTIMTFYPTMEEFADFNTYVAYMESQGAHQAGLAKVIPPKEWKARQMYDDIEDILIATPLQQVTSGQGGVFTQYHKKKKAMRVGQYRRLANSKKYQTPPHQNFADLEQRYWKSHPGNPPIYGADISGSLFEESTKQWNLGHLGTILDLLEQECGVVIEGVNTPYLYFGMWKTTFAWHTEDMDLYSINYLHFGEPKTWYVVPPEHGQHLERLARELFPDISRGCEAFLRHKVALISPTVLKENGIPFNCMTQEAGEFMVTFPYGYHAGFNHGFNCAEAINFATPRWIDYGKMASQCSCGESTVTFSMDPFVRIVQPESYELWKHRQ
Tau fibril FP: blocks human tau fibril formation measured by polarization; K18 P301L tau heparin fibrillization, Alexa594 FP, 6 h; Potency, µM (highest dose often 57.7 µM), for inactives: top-dose activity, negative = inhibition, most hits filed as inhibitors; hit rate 0.39% among 280,000; further: nearly all actives have a fitted effect of over 55% in size
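Read-out: fluorescence polarization of Alexa 594-labeled tau (0.24 uM), 555 nm excitation, 632 nm emission. Mixtures held 15 uM unlabeled K18 P301L, compound and 20 uM heparin, pH 7 acetate buffer, incubated 6 hr at 37 C.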
Tau ThT inhib: blocks human tau fibril formation measured by thioflavin T; hit rate 2.1% among 270,000; P10636; Potency, µM (titrated, usually from 57.4 µM), for the others: top-dose activity, negative = inhibition, hits mostly inhibitors; recombinant tau K18 P301L (four-repeat tau fragment), heparin-induced fibrillization, ThT fluorescence; AID 1460; further: nearly all actives have a fitted effect of over 55% in size
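Aggregation was driven by heparin (20 uM final) acting on recombinant tau […] bearing P301L in 100 mM sodium acetate pH 7; fibrils were detected with Thioflavin T.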
GoLoco inh red: blocks human Gai1 binding to RGS12 GoLoco peptide, red readout. Gai1:RGS12 GoLoco peptide FP, rhodamine, 10 min. hit rate 0.44% among 230,000. Potency, µM (highest dose often 61.6 µM), inactives show at the highest dose activity, negative = inhibition, most hits filed as inhibitors; active means well fitted inhibition curve with a large enough effect, not every such curve was filed as active; inactive means no such curve, though single readings can be large or run the other way; further: nearly all actives have a fitted effect of over 30% in size
Target sequence (P63096 whole entry, looked up): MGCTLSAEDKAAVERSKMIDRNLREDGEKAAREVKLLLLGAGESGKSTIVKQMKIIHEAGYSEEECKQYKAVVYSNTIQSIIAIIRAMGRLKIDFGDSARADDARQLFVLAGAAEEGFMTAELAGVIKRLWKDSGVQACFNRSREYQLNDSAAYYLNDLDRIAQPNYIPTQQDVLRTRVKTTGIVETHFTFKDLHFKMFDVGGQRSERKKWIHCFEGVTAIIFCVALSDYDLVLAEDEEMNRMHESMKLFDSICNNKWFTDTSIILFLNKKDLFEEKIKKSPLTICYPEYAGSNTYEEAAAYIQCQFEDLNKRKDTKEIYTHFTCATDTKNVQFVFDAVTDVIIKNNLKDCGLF
Starred values were filed as active, the others as inactive; ? = inconclusive; / = no result shown; ! = a repeat was not active; [ ] = dose if it differs, or a comment. Rows were chosen to be rich in hits. Some 3.4% of all compounds tested hit in one or more screens of this group. Unless noted, the call rests on the fitted dose curve; in most records, active means well fitted curve in the direction sought with a large enough effect; inconclusive means small, poorly fitted or top-dose-only effect, or another doubt; inactive means no such curve, though single readings can be large; an effect the other way counts as inactive or inconclusive. Unless noted, on the % scale 0 is the no-effect control and ±100 the full control effect; potency means the concentration at half of the fitted maximal effect.

SMILES | Tau fluor counter | KDM4E inh | Tau fibril FP | Tau ThT inhib | GoLoco inh red
O=C1C=Cc2ccccc2C1=O | ? | 14.1µM* | 4.47µM* | 2.51µM* | -22.3%
CC(C)C12CN3CC(C(C)C)(CN(C1)C3c1ccccn1)C2=O (centres undefined) | 0.2% | / | -1.7% | -0.5% | /
CCOC(=O)C(C)Oc1cc(C)cc2oc(=O)c3c(c12)CCCC3 (centres undefined) | 11.6% | 12.6µM* | -9.4% | ? | -12.0%
Nc1c(C(=O)Nc2ccc(Cl)cc2)sc2nc3c(cc12)N1CCC3CC1 | ? | / | -22.4% | ? | /
N[C@H](Cc1c[nH]c2ccccc12)P(=O)(O)O | / | / | / | / | 7.7%[14.2 µM]
COc1ccc(CN2CCc3nc(N4CCN(c5ccc(F)cc5)CC4)ncc3C2)c(OC)c1OC | -17.1% | / | -1.4% | ? | /
CCC(=O)OC1CCC2C3CCc4cc(O)ccc4C3CC[C@]12C (some centres undefined) | ? | -16.7% | ? | ? | -10.8%
COc1ccccc1C(=O)Nc1ccc2nc(SCC(=O)N3CCCc4ccccc43)sc2c1 | -23.9% | / | ? | -9.9% | /
C=CCn1c(O)c(C(C)=Nc2ccc(N(C)C)cc2)c(=O)[nH]c1=O | ? | ? | -3.3% | 17.8µM* | -0.4%
O=S(=O)(O)/C(=C\c1ccccc1)c1ccccc1 (tested in a mixture with another compound) | / | / | / | / | 5.4%[14.2 µM]
Oc1ccccc1O | ? | 14.1µM* | ? | ? | -52.9%
CC1=NN(c2ccccc2)C(=O)C1=C(C)C | ? | -7.1% | -9.1% | 11.2µM* | 112.3%
O=P(O)(O)CCP(=O)(O)O | / | / | / | / | 5.7%[14.2 µM]
C[As+](C)(c1ccc(Br)c([N+](=O)[O-])c1)c1ccc(Br)c([N+](=O)[O-])c1.O=[N+]([O-])O | / | / | / | / | 2.4%[14.2 µM]
O=C(O)c1ccccc1O | -8.4% | ? | -6.1% | -8.4% | -10.2%
O=C1C=CC(=O)c2c(O)cccc21 | 7.08µM*[quencher] | 7.08µM* | ? | 11.2µM* | -6.2%
O=C(O)c1cc[c]([Hg][Cl])cc1 | -8.0% | ? | -11.8% | ? | 1.26µM*
COc1cccc(N2CCN(Cc3ccc(Cl)cc3)CC2)c1 | -17.2% | 20µM* | -0.4% | -12.0% | -16.6%
Oc1ccccc1/C=N/NP(=S)(c1ccccc1)c1ccccc1 | ? | -6.3% | ? | -1.7% | -15.2%
CC(=O)NC1N=C(C)N(c2ccccc2)C1=O (centres undefined) | ? | ? | ? | ? | -53.5%
CC[n+]1c(/C=C/N(C)c2ccccc2)sc2ccc(Cl)cc21 | ? | -4.2% | 4.5% | ? | 214.5%
Nc1nc(N)c(Cn2ccnc2)c(=O)[nH]1 | / | / | / | / | 0.4%[14.2 µM]
O=C(Nc1ccc(Br)cc1)c1cccc(S(=O)(=O)N2CCc3ccccc32)c1 | ? | / | ? | 10.0% | /
C[C@@](Br)(C(=O)O)[C@H](Br)C(=O)O | / | / | / | / | 1.2%[14.2 µM]
COc1c(CC=C(C)C)c2c(c3oc(=O)c(-c4ccc(O)cc4)c(O)c13)C=CC(C)(C)O2 | -24.8% | ? | 4.1% | -25.0% | -1.3%
SMILES | Tau fluor counter | KDM4E inh | Tau fibril FP | Tau ThT inhib | GoLoco inh red
O=C1NC(=O)C(=Cc2ccc(N3CCN(C(=O)c4ccccc4)CC3)c([N+](=O)[O-])c2)C(=O)N1 | -15.2% | 22.4µM* | -13.0% | 11.2µM* | -25.3%
Cc1ccc(N2C(=O)/C(=C/c3ccc(CN(CCC#N)S(C)(=O)=O)o3)C(=O)NC2=S)cc1 | -22.0% | ? | ? | 22.4µM* | 91.8%
CO[C@@H]([CH2][Hg])CN1C(=O)c2ccccc2S1(=O)=O.Cn1c(=O)c2nc[nH]c2n(C)c1=O | / | / | / | / | -8.6%[14.2 µM]
COC(=O)C(C)Oc1cc(C)cc2oc(=O)c3c(c12)CCCC3 (centres undefined) | -2.7% | ? | -3.3% | -6.0% | 7.8%
CC(C)=CCCC1(C)C=Cc2c(O)c3c(c(CC=C(C)C)c2O1)OC12C(=CC4CC1C(C)(C)OC2(C/C=C(/C)C(=O)O)C4O)C3=O (centres undefined) | -25.2% | -19.6% | ? | 17.8µM* | -8.5%
O=C1NC(=O)N(c2cccc(Cl)c2)C(=O)/C1=C\c1ccc(Sc2nc3ccccc3[nH]2)o1 | ? | ? | ? | 12.6µM* | -42.5%
OC12ONC(c3ccccn3)C1N1CCC2CC1 (centres undefined) | -11.7% | -23.5% | ? | 12.6µM* | 10.5%
CC1(C)CCC(C)(C)c2c1ccc(O)c2Cc1c(O)ccc2c1C(C)(C)CCC2(C)C | / | / | / | / | 1.2%[14.2 µM]
CN(C)C1C(=O)C(C(N)=O)C(=O)C2(O)C(=O)C3C(=O)c4c(O)cccc4C(C)(O)C3C(O)C12 (centres undefined) | ? | / | 20µM* | 4.47µM* | -24.4%
COc1ccc(N2C(=O)NC(=O)/C(=C/c3ccc(N4CCOCC4)cc3)C2=O)cc1 | -11.9% | ? | -6.3% | ? | 83.4%
O=C1NC(=O)N(c2ccccc2F)C(=O)/C1=C/c1ccc(Sc2nc3ccccc3[nH]2)o1 | -11.2% | ? | -22.1% | 12.6µM* | -179.9%
COc1ccc(C(=O)O)cc1OC | -4.1% | -7.2% | 1.0% | -0.4% | 31.6µM*
CCOC(=O)c1ccc(NC(=O)CSc2cc(=O)n(CC)c3ccccc23)cc1 | -22.5% | / | ? | 3.7% | /
O=C1NC(=O)N(Cc2ccccc2)C(=O)/C1=C/C=C/c1ccco1 | -25.6% | -14.6% | ? | 10µM* | 267.1%
CN[C@H](Cc1ccccc1)c1cccc(OC)c1O | / | / | / | / | 7.9%[14.2 µM]
COCCCOc1ccnc(CS(=O)c2nc3ccccc3[nH]2)c1C (centres undefined) | -24.9% | / | ? | 10µM* | -9.5%
NCCc1c[nH]c2ccc(OCc3ccccc3)cc12 | 12.6µM*[quencher] | ? | 8.0% | -18.5% | 0.9%
CCNC(C)(C)[C@@H](SS)c1ccc(Br)cc1 | / | / | / | / | -8.6%[14.2 µM]
CC(C)[N+](C)(CCC(C(N)=O)(c1ccccc1)c1ccccc1)C(C)C | -1.5% | -5.7% | -1.0% | -1.2% | 5.01µM*!
O=c1c(O)c(-c2ccc(O)c(O)c2)oc2c(O)c(O)cc(O)c12 | ? | 2.82µM* | 7.94µM* | 3.55µM* | 2.4%
CNC(=O)OCCc1n(C)cc[n+]1C | 4.2% | -16.3% | -5.4% | 2.0% | 1.58µM*
CN1CC[C@]2(C)c3cc(O)ccc3N(C)[C@@H]12 | / | 2.24µM* | / | / | -29.1%[21.6 µM]
N[C@@H](CCl)C(=O)O | -0.9% | -9.8% | 2.8% | -7.1% | 8.9%
C[C@]1(O)CC[C@H]2[C@@H]3[C@@H](O)CC4=CC(=O)CC[C@@]4(C)[C@H]3CC[C@]21C | / | / | / | / | 3.3%[14.2 µM]
O=c1c2ccccc2nc(/C=C/c2ccc(O)cc2)n1-c1cccc(O)c1 | -22.7% | ? | 0.0% | 2.9% | 20.1%
SMILES | Tau fluor counter | KDM4E inh | Tau fibril FP | Tau ThT inhib | GoLoco inh red
CC(C)[N+](C)(C)CC#CC(O)(c1ccccc1)c1ccccc1 | -34.7%[11.6 µM] | ? | 8.8%[11.6 µM] | / | 3.16µM*
CN1CCC2(CC1)C(C#N)=C(N)NC(S)=C2C#N | ? | ? | ? | 22.4µM* | 183.4%
Cn1nc(-c2ccc(C(=O)Nc3ccc(OC(F)(F)F)cc3)cc2)c2ccccc2c1=O | -12.0% | / | ? | 12.0% | /
COc1ccc(/C=C2/C(=O)N(Cc3ccco3)C(=O)N(C(C)C)C2=O)cc1 | -11.7% | ? | ? | 17.8µM* | 217.0%
CC(C)[C@@H](Br)C(=O)NCC(=O)O | / | / | / | / | 2.6%[14.2 µM]
C[C@@]12Cc3cnc(-c4ccccc4)nc3C[C@@H]1CC[C@@H]1[C@H]3CC[C@@](C)(O)[C@]3(C)CC[C@@H]12 | / | / | / | / | 7.1%[14.2 µM]
